The text below walks through data of PubChem BioAssay AID463173 (ICCB-Longwood Screening Facility, Harvard Medical School, 2010).

The campaign covered roughly 52,000 compounds. About 4,300 (8.3%) were called active. Cut-off read from the data, not from the text of the source: active = survival mostly below about 52% (no sharp cut-off); inactive = mostly above about 56%. What follows is part of a selection rich in actives, with near analogues and random picks from the rest.

This experiment has as its system DeltatarO mutant. Kind of experiment: growth inhibition of S. aureus wild type versus tarO mutant, primary screen, teichoic acid synthesis inhibitors, RN4220, OD600 (AID 463173). The note with it: OD600, 18 h, hits give low values, screened at 18.75 µg/mL (by protocol).
`COc1cccc(CNCc2cccn2-c2nnc(N3CCN(c4ccccc4)CC3)s2)c1`: the survival is 79% (inactive).

As to `Cc1ccc(CNC(=O)c2c(-c3ccc(F)cc3F)noc2C)o1`, the survival was 77% (inactive).

In the case of `CCS(=O)(=O)c1oc(-c2ccc(F)cc2)nc1S(=O)(=O)c1ccccc1`, the survival is -5% (active).

On to `Cc1cc(C)cc(NC(=O)c2cnn(-c3ccc(C)c(C)c3)c2C2CCNCC2)c1`, for which the survival is 78% (inactive).

For `COc1ccccc1CNC(=O)CCc1c(C)nc2c(c(C)nn2-c2ccc(C)c(C)c2)c1C`, the survival was 69% (inactive).

Take `Oc1cccc(Nc2cc(-c3ccccc3)ncn2)c1`: the survival is 63% (inactive).

As to `Cc1ccc(Cc2nc3ccccc3nc2SCC(=O)NCCc2ccccc2)cc1`, the survival is 67% (inactive).

Turning to `O=C(CSc1nc2c([nH]c3ccccc32)c(=O)n1-c1ccc(Cl)cc1)c1ccccc1`, the survival was 94% (inactive).

Turning to `CC(C)NC(=O)CN1CCN(c2ccc(F)cc2)CC1`, the survival is 87% (inactive).

In the case of `CCOCCCNC(=O)C(c1ccc(OC)cc1)N(Cc1cccs1)C(=O)c1ccc(NC(C)=O)cc1` (stereo unspecified), the survival was 53% (inactive).

As to `CCCCN(CCCNC(=O)c1c(C)oc2nc[nH]c(=O)c12)Cc1ccccc1`, the survival is 53% (active).

As for `CCc1ccc(N(CC)C(=O)Cn2nc(Cc3cccnc3)c3ccccc3c2=O)cc1`, the survival is 81% (inactive).

With `CCCC1=Nc2cc(C(=O)NCc3ccc(OC)cc3)ccc2Sc2ccc(C)cc21`, the survival is 70% (inactive).

With `O=C1C=C(N2CCCCC2)C2(CCCCC2)O1`, the survival is 106% (inactive).

Turning to `CSc1ccc(C2c3[nH]c4ccccc4c3CCN2C(=O)CCc2ccccc2)cc1` (stereo unspecified), the survival was 87% (inactive).

In the case of `CCn1cc2nc(SCc3ccccc3Cl)n(CCc3ccccc3)c(=O)c2n1`, the survival is 74% (inactive).

For `COc1ccc(-c2ccnc3c(-c4ccc(F)cc4)c(C)nn23)cc1OC`, the survival is 88% (inactive).

In the case of `O=C(Nc1ccc(-c2nc3cc(NC(=O)c4ccc(F)cc4)ccc3o2)cc1)c1ccc(F)cc1`, the survival was 75% (inactive).

With `O=C(C1CC1)N1CCc2cc(Br)cc(S(=O)(=O)Nc3ccc(C(F)(F)F)cc3)c21`, the survival was 41% (active).

Turning to `O=[N+]([O-])c1cc(-c2nc(-c3ccccc3)no2)ccc1N1CCCC1`, the survival is 63% (inactive).

For `CCOc1ccc(NCc2cccn2-c2nnc(N3CCC(C(=O)NCc4cccc(OC)c4)CC3)s2)cc1`, the survival is 80% (inactive).

For `CCOC(=O)c1c(C)[nH]c(C)c1S(=O)(=O)NCC(=O)NCc1cccc(Br)c1`, the survival was 130% (inactive).

In the case of `O=C(O)c1ccc(NC(=O)c2cc3ccccc3o2)cc1`, the survival was 59% (inactive).

Regarding `CN(Cc1ccccc1)c1nc2c(S(=O)(=O)c3cccc(Cl)c3)nnn2c2ccsc12`, the survival was 36% (active).

As for `CCc1ccc(NC(=O)CNC(=O)Cn2c(C)cc3ccccc3c2=O)cc1`, the survival is 114% (inactive).

Consider `Cc1ccc(-c2nc(N3CCCC(C)C3)c3ccccc3n2)cc1` (stereo unspecified), for which the survival was -2% (active).

With `O=C(O)c1c(-c2ccccc2)oc2ccc(OCc3c(F)cccc3Cl)cc12`, the survival was 29% (active).

For `O=C(NCCc1csc2nc(-c3ccc(F)cc3)nn12)c1cccc(C(F)(F)F)c1`, the survival was 78% (inactive).

Consider `CCCn1c(=O)c2sccc2n2c(CCCC(=O)NCc3ccccc3)nnc12`, for which the survival was 83% (inactive).

Consider `N#CSc1ccc(NCCO)cc1C(F)(F)F`, for which the survival is 95% (inactive).

Consider `COc1ccc(CNC(=O)COCc2cc(-c3ccc4c(c3)OCO4)on2)cc1`, for which the survival is 94% (inactive).

Regarding `CCOC(=O)c1c(Nc2cc(C)cc(C)c2)nnc(-c2ccccc2)c1-c1ccccc1`, the survival was 32% (active).

For `CCN1CCN(c2cc(C)c3cc(NC(=O)/C=C/c4cccc(OC)c4OC)ccc3n2)CC1`, the survival is 43% (active).

`COc1ccc(NC(=O)c2oc3ccccc3c2NC(=O)c2cccc(F)c2)c(OC)c1`: the survival was 95% (inactive).

`COc1ccc(-c2cn3c(n2)sc2cc(C(=O)NCCc4ccc(OC)cc4OC)ccc23)cc1`: the survival was 65% (inactive).

Consider `CC(C)c1ccc(CN(C(=O)c2cc3ccccc3oc2=O)C2CCS(=O)(=O)C2)cc1` (stereo unspecified), for which the survival was 51% (inactive).

Consider `COc1ccc2c(c1)CC(C(=O)Nc1ccc(Br)c(C)c1)CO2` (stereo unspecified), for which the survival was 70% (inactive).

With `COc1ccc(S(=O)(=O)c2cc3cc(OC)ccc3oc2=O)cc1`, the survival is 99% (inactive).

As to `Cc1nc2c3ccccc3nc(NNC(=O)CCC(=O)N3CCN(c4ccccc4F)CC3)n2n1`, the survival is 79% (inactive).

With `CCCCOc1cccc(C(=O)Nc2cccc(-c3nc4ncccc4o3)c2C)c1`, the survival was 47% (inactive).

As for `O=C(/C(=C\c1ccc(F)cc1)n1ccccc1=O)N1CCCC1`, the survival is 102% (inactive).

For the compound `CCCCS(=O)(=O)CC(O)CSc1nc(-c2ccc(C)cc2)cc(-c2ccccc2)c1C#N` (stereo unspecified), the survival is 68% (inactive).

`COc1cc(NC(=O)CSc2nc(-c3ccco3)cc(C(F)(F)F)n2)cc(OC)c1OC`: the survival is 54% (inactive).

As to `Cc1ccccc1OCC(=O)Nc1ccc(-c2nc3ncccc3o2)cc1`, the survival is 60% (inactive).

Turning to `COc1ccc(CC(=O)NC2CC(=O)N(c3ccc(C)c(C)c3)C2)cc1OC` (stereo unspecified), the survival is 63% (inactive).

Regarding `Cc1ccc2occ(CC(=O)N(Cc3ccc(C(C)C)cc3)C3CCS(=O)(=O)C3)c2c1` (stereo unspecified), the survival was 66% (inactive).

Consider `Cc1ccc(NS(=O)(=O)c2cc(Br)cc3c2N(C(=O)C2CC2)CC3)cc1C`, for which the survival is 95% (inactive).

Regarding `CCCCn1cnc2cc(NC(=O)c3cc(OC)c(OC)c(OC)c3)ccc21`, the survival is 66% (inactive).

Consider `CC(Sc1nc(-c2ccccc2)cc(C(F)(F)F)n1)C(=O)NN1CCCCC1` (stereo unspecified), for which the survival was 72% (inactive).

As to `COc1ccccc1-c1cc(C(F)(F)F)nc(S(=O)(=O)CCCC(=O)Nc2ccccc2F)n1`, the survival was 70% (inactive).

On to `O=C(Nc1cccc2cccnc12)c1cccc2ccccc12`, for which the survival is 1% (active).

With `COc1ccc(NC(=O)CC2Nc3ccccc3NC2=O)cc1` (stereo unspecified), the survival was 61% (active).

As to `Cc1cccc(CN2CCC(CNC(=O)c3c(C)oc4ncnc(N5CCCCC5)c34)CC2)c1`, the survival was 77% (inactive).

Turning to `CCOc1ccc(C2C(=O)N(C3CCCCCC3)CC(=O)N2CCc2ccccc2)cc1OC` (stereo unspecified), the survival was 88% (inactive).

For the compound `O=C(CSc1nnc(COc2ccc(F)cc2)o1)N1c2ccccc2CCc2ccccc21`, the survival was 65% (inactive).

As for `COc1ccc(-c2nc3ccccc3s2)cc1NC(=O)c1ccc(C#N)cc1F`, the survival was 168% (inactive).

`Cc1ccc(NC(=O)CSc2nc(=O)n(CCN3CCOCC3)c3c2CCC3)c(C)c1`: the survival is 73% (inactive).

In the case of `Cc1ccc(CNC(=O)CCCn2c(=O)[nH]c3ccc(Br)cc3c2=O)cc1`, the survival is 87% (inactive).

In the case of `Cc1ccc(OCC(=O)Nc2ccc(C(=O)OCc3cc(=O)n4nc(C5CC5)sc4n3)cc2)cc1`, the survival was 72% (inactive).

Take `Cc1ccc2nc(-c3ccc(Cl)c(NC(=O)c4ccc(Br)o4)c3)oc2c1`: the survival is 48% (inactive).

Turning to `Cc1cc(C)cc(S(=O)(=O)Nc2cccc(-c3ccc(N4CCOCC4)nn3)c2)c1`, the survival is 86% (inactive).

`CCCn1c(COc2cccc(C)c2)nc2ccccc21`: the survival was 12% (active).

In the case of `CC(C)c1ccc(NC(=O)CN2CCC(n3nnc4ccccc43)CC2)cc1`, the survival is 69% (inactive).

With `COC(=O)c1ccc(NC(=O)CSc2ccc(-c3sc(-c4ccccc4)nc3C)nn2)cc1`, the survival is 56% (active).

Turning to `CN(CCCNC(=O)c1cc2c(=O)n(C)c3ccccc3c2s1)Cc1ccccc1`, the survival is 94% (inactive).

Turning to `Cc1ccc(-c2ccc(=O)n(CC(=O)NCCc3ccc(Cl)cc3)n2)cc1`, the survival was 69% (inactive).

With `COc1ccc(C(=O)Nc2nnc(S(=O)(=O)N(CC(C)C)c3ccc(C)cc3)s2)cc1OC`, the survival was 68% (inactive).

As for `CC(=O)c1cccc(Nc2cc(C)nc3nc(-c4ccccc4C)nn23)c1`, the survival was 90% (inactive).

In the case of `CCCSc1ncc(Cl)c(C(=O)Nc2sc(C(C)=O)c(C)c2C(=O)OCC)n1`, the survival was 51% (inactive).

Turning to `CCOC(=O)c1ccc(NC(=O)C2CCCN(c3ccc(Sc4ccc(C)cc4)nn3)C2)cc1` (stereo unspecified), the survival was 43% (inactive).

As for `Cc1cccc(NC(=O)c2sc3nc(N4CCOCC4)c4c(c3c2N)CC(C)(C)OC4)c1`, the survival is 91% (inactive).

Regarding `CCOC(=O)c1ccc(NC(=O)c2c(NCc3ccc(OC)c(OC)c3OC)sc3c2CCC(C)C3)cc1` (stereo unspecified), the survival is 123% (inactive).

Regarding `Cc1cccc(-c2nc(CS(=O)CC(=O)NCc3ccc(Cl)cc3)c(C)o2)c1` (stereo unspecified), the survival was 61% (inactive).

For the compound `CCOc1cc(CNc2ccc(O)cc2)cc(Cl)c1OCc1ccccc1`, the survival was 1% (active).

Take `Cc1cccc(C(=O)Nc2nnc(S(=O)(=O)N3CCC(C)CC3)s2)c1`: the survival was 35% (active).

As for `O=S(=O)(Nc1nc2n(n1)C(c1ccc(F)cc1)C=C(c1ccc(Cl)cc1)N2)c1ccccc1` (stereo unspecified), the survival was 42% (active).

`C/C(=N\NC(N)N)C1CCCCCCCCCCC1`: the survival is 0% (active).

Regarding `CCOC(=O)c1c(C)oc2nc(C)nc(Nc3cc(C)cc(C)c3)c12`, the survival is 89% (inactive).

Regarding `O=C(Nc1nc2ccc(F)cc2s1)c1nc(S(=O)(=O)Cc2ccccc2)ncc1Cl`, the survival was 17% (active).

As for `OCCCn1c(-c2ccc(F)cc2)csc1=Nc1ccc(F)cc1`, the survival was 39% (active).

On to `CCn1c(SCC(=O)c2ccccc2)nnc1-c1ccco1`, for which the survival was 86% (inactive).

Take `COc1cccc(-c2nc(S(=O)(=O)c3ccccc3)c(N3CCC(C)CC3)o2)c1`: the survival is 50% (inactive).

Take `CC(=O)OC1COC(N2CCc3ccccc32)C(OC(C)=O)C1OC(C)=O` (stereo unspecified): the survival was 97% (inactive).

With `Cc1ccc2c(c1)-c1c(cnn1CC(=O)N1CCN(c3cc(Cl)ccc3C)CC1)CO2`, the survival was 49% (inactive).

For the compound `CCn1c(SCC(N)=O)nc2ccccc2c1=O`, the survival was 102% (inactive).

Consider `CCc1ccc(-c2[nH]nc3nc(-c4ccc(OC)cc4)cc(C(=O)NCCc4ccc(OC)c(OC)c4)c23)cc1`, for which the survival was 81% (inactive).

Take `Cc1ccc(Cl)cc1Nc1nc2ccccc2c2nncn12`: the survival is 104% (inactive).

As for `CCOC(=O)c1cc2c(=O)n3ccccc3nc2n(CCCOC)c1=NC(=O)C(C)Oc1ccccc1` (stereo unspecified), the survival is 48% (active).

As to `CCOc1ccc(C(=O)c2cnc3ccc(Cl)cc3c2S(=O)(=O)c2ccc(C)cc2)cc1`, the survival is 80% (inactive).

Take `Cc1ccc(NC(=O)CSc2nc(=O)n(Cc3ccncc3)c3c2CCC3)cc1Cl`: the survival was 80% (inactive).

Regarding `CCCNC(=O)c1ccc(Cn2c(SCC(N)=O)nc3ccccc3c2=O)cc1`, the survival is 91% (inactive).
